# Results filed as inconclusive are left out. Where a call stands in place of a potency, no number is given. A number with no mark means an inactive call. Activity calls are given as the source filed them. Calls come from the whole dose curve; as a rule, active = well fitted inhibition curve with a large enough effect; inconclusive = small, poorly fitted or top-dose-only effect; inactive = no such curve, though single readings can be large or run the other way.
# Test: Primary qHTS for small molecule stabilizers of the endoplasmic reticulum resident proteome: Secreted ER Calcium Modulated Protein (SERCaMP) assay (AID 1508630)
# Method in brief: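 GLuc-SERCaMP-expressing SH-SY5Y cells, pretreated 16 h with compound, are challenged with thapsigargin to empty ER calcium stores; after 4 h, coelenterazine is added directly to the medium and luminescence is imaged.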
smiles,measurement,value
CCOC(=O)CN1C(=O)CC(C[C@@H](O)C2C[C@@H](C)C[C@H](C)C2=O)CC1=O (stereo partly specified),Potency,inactive

# Source: PubChem BioAssay (NCATS)
